# In the library only some 3.5% were active in any assay of this set; here they are far more common.
# TEAD-YAP block = TEAD-YAP interaction inhibition | HEK-TIYL cells, TEAD-Gal4/YAP UAS-luciferase luminescence | inhibition, % at 9.12 µM | hit rate 1.4% among 640,000 | AID 1259422; in the data active means inhibition above about 32%;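 further: 0% = median of test compound wells and 100% = reference inhibitor wells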
# FBW7 act = human FBW7 E3 ligase activation, primary screen. Q969H0. AlphaScreen FBW7–phospho-cyclin E peptide binding, activator screen. normalized activity (activation), % at 26.1 µM. hit rate 0.13% among 650,000; in the data active means normalized activity above about 1.9%;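 further: purified mutant Fbw7 with reduced substrate affinity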
# Target sequence (Q969H0 whole entry, looked up): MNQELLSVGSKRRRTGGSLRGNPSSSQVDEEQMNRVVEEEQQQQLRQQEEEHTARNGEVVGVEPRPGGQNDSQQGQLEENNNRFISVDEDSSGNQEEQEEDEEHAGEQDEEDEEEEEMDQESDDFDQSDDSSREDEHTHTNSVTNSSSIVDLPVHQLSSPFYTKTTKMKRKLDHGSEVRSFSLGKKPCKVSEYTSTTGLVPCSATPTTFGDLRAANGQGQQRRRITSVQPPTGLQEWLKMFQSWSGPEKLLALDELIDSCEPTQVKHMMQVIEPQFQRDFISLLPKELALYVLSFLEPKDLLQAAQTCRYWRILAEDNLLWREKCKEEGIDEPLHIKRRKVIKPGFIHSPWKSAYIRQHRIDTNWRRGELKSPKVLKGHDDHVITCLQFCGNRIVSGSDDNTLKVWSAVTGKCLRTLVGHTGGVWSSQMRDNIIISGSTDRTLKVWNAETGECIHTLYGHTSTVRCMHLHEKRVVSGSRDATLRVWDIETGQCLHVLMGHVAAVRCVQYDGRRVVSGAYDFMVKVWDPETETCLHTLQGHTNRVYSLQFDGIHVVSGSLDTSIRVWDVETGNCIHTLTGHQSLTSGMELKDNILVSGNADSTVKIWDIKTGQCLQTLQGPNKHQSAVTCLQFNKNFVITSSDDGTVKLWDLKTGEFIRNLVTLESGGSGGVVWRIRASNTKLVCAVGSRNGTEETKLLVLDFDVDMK
# GPR151 ag = activators of human GPR151; activation, % at 11.2 µM; Q8TDV0; hit rate 1% among 650,000; AID 1508602; PathHunter beta-arrestin GPR151 cells, luminescence; in the data active means activation above about 4.9%;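 further: 0% = median of compound wells and 100% = cells with positive control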
# MITF primary = human MITF inhibition, primary screen; O75030; AlphaScreen MITF homodimerization, bead proximity signal; inhibition, % at 2.6 µM; hit rate 0.91% among 650,000; AID 1259374; in the data active means inhibition above about 50%;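 further: 0% = vehicle wells with protein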
# * marks the source's active call; other numbers are inactive results; . = no result given.
SMILES,TEAD-YAP block,FBW7 act,GPR151 ag,MITF primary
CCOc1cc(S(=O)(=O)NCc2ccncc2)ccc1Cl,52*,0,1,8
Cc1cc(C(=O)CSc2nnc(-c3cccs3)o2)c(C)n1CC1CCCO1 (centres undefined),-18,0,2,18
Cc1c(C(=O)C(=O)N2CCC(C)CC2)c2ccccc2n1C,-8,0,0,2
O=C(NCCc1ccccc1)c1ccc(OC2CCN(C(=O)c3cnsn3)CC2)cc1,0,0,0,9
Nc1cccc(-c2nc(NCCc3ccc(O)cc3)c3ncn(-c4ccsc4)c3n2)c1,56*,0,0,-6
COc1ccc(OC)c(CN2CCC(O)CC2)c1,-4,0,-1,37
C/C(=N\Nc1ccccc1Cl)c1ccccn1,-46,0,-2,-1
c1ccc(Oc2cccc(CSc3nc4ccccc4[nH]3)c2)cc1,34*,0,-1,7
COc1cc(/C=C/C(=O)Nc2ccc(-c3nnc4n3CCCCC4)cc2)cc(OC)c1OC,-6,0,0,14
CNC(=O)c1cc(Cl)c(OC)c(OC)c1,6,0,0,6
OCCNc1nc(Nc2ccncc2)nc2c1ncn2-c1ccsc1,60*,0,2,13
CCC(C)(C)NC(=O)C(c1ccncc1)N(C(=O)c1csnn1)C1CCCCC1 (centres undefined),0,0,-1,2
CC(C)(C)c1cc(-c2nc3ccccc3[nH]2)n[nH]1,96*,0,-10,-2
Cc1ncc(CO)c(/C=N/Nc2ccc3ccccc3n2)c1O,52*,-1,0,5
COc1cccc(O)c1O,43*,0,-2,90*
CCN1/C(=C/c2sc3ccccc3[n+]2CCO)Sc2ccccc21,38*,1,2,21
CCN(CC)C(=O)C1CCCN(c2nc(NCCCN3CCCC3=O)c3ncn(CCN4CCCC4=O)c3n2)C1 (centres undefined),-1,0,-2,3
Cc1cccc(C(=O)OCC2CCCN3CCCCC23)c1 (centres undefined),-1,0,0,-6
CC(C)COC(=O)c1ccc2c(c1)C1C=CCC1C(C(=O)O)N2 (centres undefined),4,0,0,29
CCOc1ccc(CNC(CC)CO)cc1OC (centres undefined),2,0,3,1
COCCn1c(C)cc2c(c1=O)C(c1ccc(Cl)cc1)C(C(=O)OC)=C(N)O2 (centres undefined),8,0,0,-3
CCOc1ccc(N=Cc2c(C)[nH]n(-c3ccccc3)c2=O)cc1,0,0,2,1
CCC(=O)NC(c1ccccc1Cl)c1cc(Cl)c2cccnc2c1O (centres undefined),50*,0,0,1
Cc1ccc2nc(-c3cccc(Cl)c3)cn2c1,77*,0,-8,7
Cc1cc(C(=O)COC(=O)c2n[nH]c3ccccc23)c(C)n1CC1CCCO1 (centres undefined),94*,0,-7,-1
SMILES,TEAD-YAP block,FBW7 act,GPR151 ag,MITF primary
COc1cccc(/C=N/Nc2nnc3c(n2)[nH]c2ccccc23)c1,-31,0,0,17
COc1ccc(Cn2nnnc2C(c2ccc(F)cc2)N2CCN3CCCC3C2)cc1 (centres undefined),-3,0,-1,15
CC(=O)c1cccc(-c2nc(NCCO)c3ncn(-c4ccsc4)c3n2)c1,49*,0,-2,19
O=C(CSc1nnnn1-c1ccc(F)cc1F)Nc1ccc2c(c1)OCCO2,38*,0,-1,3
CCN1C(=O)/C(=C/c2cc3c(cc2[N+](=O)[O-])OCO3)C(=O)NC1=S,3,0,2,74*
CCc1ccc(CCC(=O)Nc2ncc(Cc3ccccc3F)s2)o1,15,0,-1,11
O=C(CNc1cccc2ccccc12)N/N=C/c1ccccc1O,12,0,1,10
CCC(=O)Oc1ccc(C(=O)Nc2ccc(C)cc2Br)cc1,50*,0,0,-2
CCC(=O)NC(c1ccc(OC)c(OC)c1)c1cc([N+](=O)[O-])c2cccnc2c1O (centres undefined),2,-1,0,68*
CN1C(=O)C(C)(C)COc2ccc(NC(=O)Nc3cccs3)cc21,-14,0,-2,0
O=C(NCc1nc(NCCCc2ccccc2)c2ccccc2n1)c1ccoc1,8,0,-1,-1
OCCNC(=S)Nc1ccccc1,-8,0,0,8
Cc1nn(Cc2cccc3ccccc23)c(Cl)c1C=O,2,0,0,0
O=C(Nc1cnccn1)Nc1ccc(F)cc1F,-2,0,0,12
COc1ccc(-c2c(C#N)c(N)nc3sc(C(N)=O)c(N)c23)cc1OC,-7,0,-1,17
c1ccc2c(c1)Cc1cc3ccccc3nc1-2,47*,0,-9,10
Fc1cc(-c2nc(Nc3ccc(CN4CCCCC4)cc3)ncc2F)cc(N2CCOCC2)c1,92*,0,2,-9
COc1ccc(NC(=O)Nc2ccc(CN3CCN(C)CC3)cc2)cc1,-45,0,0,8
Nc1cnn2c1N=NC2SCC(=O)Nc1nnc(SCC(=O)Nc2ccccc2)s1 (centres undefined),-4,0,0,10
COCCN1C(=O)CC[C@@]23C1=NC(C(=O)OC)=C(C(=O)OC)[C@@H]2N(Cc1ccccc1)c1ccccc13,.,0,0,-3
COc1ccc(C(=O)/C=C/Nc2ccc(Br)cc2)cc1OC,-15,0,-1,3
CCOC(=O)/C(C=Nc1ccc(Cl)c(Cl)c1)=C(\C)O,-3,0,0,-1
C/C(CC(C)C)=N\NC(=O)c1cccc(O)c1,40*,0,-2,8
O=C(O/C(=C/c1nc2ccccc2n1Cc1ccccc1Br)c1ccc(F)cc1)c1ccc(F)cc1,1,0,-2,12
COC(=O)c1ccc(-c2nc3cc(Cl)c(N)cc3s2)cc1,47*,0,-1,-4
SMILES,TEAD-YAP block,FBW7 act,GPR151 ag,MITF primary
COc1ccccc1C1CC(=O)Nc2cc3c(cc21)OCO3 (centres undefined),53*,0,-1,11
O=C(Nc1ccc(Oc2ccccc2)cc1)c1ccc(F)c(S(=O)(=O)N2CCN(c3cccc(Cl)c3)CC2)c1,41*,0,2,3
COc1ccccc1/C=C1/SC(=S)N(CCCC(=O)O)C1=O,46*,0,1,-1
CCOC(=O)C1=C(C)N=c2s/c(=C\c3ccc(OCc4ccccc4Cl)c(OC)c3)c(=O)n2C1c1ccc(OC)cc1 (centres undefined),-9,0,-1,-5
CC(C)c1ccc2nc(NC(=O)c3ccccc3)sc2c1,39*,0,-4,2
CCOC(=O)N1CCN(c2cc(NC(C)C)c3c4c(onc24)-c2ccccc2C3=O)CC1,11,-1,1,71*
CC(=O)C1=C(O)C(=O)N(c2nnn(C)n2)C1c1cccs1 (centres undefined),-1,3.6*,-1,5
